# Reference: PubChem BioAssay AID2717 (Broad Institute, 2010)
# The whole screen tested about 300,000 compounds, of which about 3,200 (1.1%) were called active. No stated cut-off is given here; in the data, active means inhibition above about 75%; inconclusive means no clear call, values can overlap the other calls; inactive means below that; tested in HMLE shEcad cells. This excerpt belongs to a sample that is enriched for actives.
# Test: growth suppression of cancer stem-like cells – cell-based, luminescence, primary screen (AID 2717)
# Settings: cancer stem cell-like cells viability, at 7.5 µM, active compounds read high
row,Structure (SMILES),inhibition
1,COC(=O)C1=C(C)N(Cc2ccccc2)C(=NCCCOC(C)C)N[C@H]1c1ccccc1,0.115% (inactive)
2,CCOc1ccccc1NC(=O)CCc1ccc(C)o1,0.408% (inactive)
3,Cc1ccc(C(=O)O)cc1NC(=O)c1ccc(Cn2nc(C)c(Cl)c2C)o1,-28.7% (inactive)
4,COc1ccc2c(c1)[C@H]1[C@H](CO2)[C@H](c2ccccc2)[C@]2(C)C(=O)Nc3cc(F)c(F)cc3C(=O)N12,21.6% (inactive)
5,OC(CNCC1CCCO1)Cn1c2ccc(Br)cc2c2cc(Br)ccc21 (centres undefined),116% (active)
6,Cc1ccc(NNC(=O)c2cccs2)cc1Cl,90.5% (active)
7,Cc1cccc(NC(=O)c2ccc(COc3ccccc3[N+](=O)[O-])o2)n1,54.5% (inactive)
8,Cc1nn(-c2ccccc2)nc1C(=O)OCC(=O)N1CCCCC1C (centres undefined),3.22% (inactive)
9,Cc1ccc(-c2nc3ccccc3[nH]2)cc1NC(=O)c1sc2ccccc2c1Cl,6.88% (inactive)
10,CN(CC(=O)Nc1ccc(Cl)cc1)C(=O)c1ccc(COc2ccccc2)cc1,22.8% (inactive)
11,COc1ccc(C2=NN(c3nc4ccccc4s3)C(=O)C2)cc1,81.2% (active)
12,COc1ccc([C@H]2CC(=O)C=C(c3ccc(CO)cc3)C2)cc1,-11% (inactive)
13,O=C(Nc1ncc([N+](=O)[O-])s1)C1COc2ccccc2O1 (centres undefined),54.2% (inactive)
14,CC(OC(=O)c1c(F)cccc1F)C(=O)NCCC1=CCCCC1 (centres undefined),-17.6% (inactive)
15,NS(=O)(=O)c1cccc(NC(=O)COC(=O)c2cc([N+](=O)[O-])ccc2N2CCCC2)c1,8.24% (inactive)
16,COc1ccc2c(CC(=O)NNC(=O)c3ccccc3F)coc2c1,-7.08% (inactive)
17,COC(=O)c1c(NC(=O)COc2ccc(Cl)cc2Cl)sc2c1CC(C)(C)NC2(C)C,103% (active)
18,COc1cc(OC)nc(S(C)(=O)=O)n1,2.64% (inactive)
19,CC1Sc2ccc(C(=O)NCc3ccccc3Cl)cc2NC1=O (centres undefined),-22.7% (inactive)
20,COc1cccc(NC(=O)COC(=O)c2ccc3ccccc3n2)c1,-12.4% (inactive)

row,Structure (SMILES),inhibition
1,COCCCNC(=O)CSc1nc2ccc(N3CCOCC3)cc2c(=O)n1CCc1ccccc1,20.5% (inactive)
2,O=C(COC(=O)c1ccc2c(c1)OCCO2)NCc1ccccc1Cl,-17.4% (inactive)
3,Nc1nonc1-n1nnc(C(=O)N/N=C/c2ccccc2O)c1CN1CCCC1,62% (inactive)
4,NC(=O)NC(=O)CSc1nc2cc([N+](=O)[O-])ccc2n1-c1cccc(C(F)(F)F)c1,84.3% (active)
5,Cc1cccc(OCC(=O)OCC(=O)Nc2ccc(Cl)cn2)c1,0.766% (inactive)
6,COc1ccc(Br)cc1C(=O)Nc1cccc(C)c1C,-31% (inactive)
7,COc1cccc(/C=N/Nc2ncc(C(F)(F)F)cc2Cl)c1O,102% (active)
8,O=C(O)CCn1cc(/C=C/C(=O)c2ccc(Cl)cc2)c(-c2cccc(Br)c2)n1,78.2% (active)
9,COc1cc(C(=O)OCc2cc(=O)n3ccsc3n2)ccc1OC(C)C,-20.6% (inactive)
10,COc1cccc(/C=N/NC(=O)c2[nH]nc3c2CCc2ccccc2-3)c1O,111% (active)
11,Cc1cc(C)cc(OCC(=O)Nc2ccc(N3CCOCC3)cc2N2CCOCC2)c1,6.1% (inactive)
12,Cc1c(C(=O)N2CCCc3ccccc32)oc2ccccc12,-3.96% (inactive)
13,Fc1ccccc1-c1cc2cc3c(cc2cn1)OCO3,14.4% (inactive)
14,Cc1ccc2c(N)c(C(=O)c3ccccc3)sc2n1,45.8% (inactive)
15,O=C(CN1C(=O)c2ccccc2C1=O)NCc1ccc(C(=O)O)cc1,12.4% (inactive)
16,O=C(COc1cccnc1[N+](=O)[O-])Nc1ccc(Cl)cc1F,-1.01% (inactive)
17,COc1ccc(/C=C/c2c(-c3cccc(C)c3)oc3ccc(-c4ccc5c(c4)OCO5)cc23)cc1,-7.1% (inactive)
18,COc1cccc(NC(=O)CN2CCN(c3nc(-c4cccc(OC)c4)cs3)CC2)c1,2.49% (inactive)
19,CCC1CCCCN1C(=S)NC(=O)c1ccco1 (centres undefined),7.21% (inactive)
20,O=C(Nc1cccc(S(=O)(=O)N2CCCC2)c1)c1cncc(Br)c1,-1.23% (inactive)

row,Structure (SMILES),inhibition
1,O=c1[nH]n(-c2ccc([N+](=O)[O-])cc2)c(=O)c2ccccc12,-17.2% (inactive)
2,Cc1c(Cl)c([N+](=O)[O-])nn1Cc1ccc(C(=O)N/N=C\c2cc(Cl)ccc2O)o1,106% (active)
3,CN1CCN(CCCNC(=O)c2ccc(/C=C3\Oc4ccccc4N(Cc4ccc(Cl)cc4)C3=O)cc2)CC1,103% (active)
4,CCC(C)(C)c1ccc(Oc2ccc(NC(=O)COC(=O)C3=COCCO3)cc2)cc1,103% (active)
5,O=C(Nc1cccc(C(F)(F)F)c1)c1ccc(N2CCNCC2)c([N+](=O)[O-])c1,-16.4% (inactive)
6,CC(Sc1ccccc1F)C(=O)Nc1cccc(S(=O)(=O)N2CCOCC2)c1 (centres undefined),-6.48% (inactive)
7,NC1=NC(=O)C(Cc2cccc(Cl)c2Cl)S1 (centres undefined),14.4% (inactive)
8,Cn1cncc1C#Cc1c(-c2ccsc2)sc2ccccc12,107% (active)
9,CC(=O)c1ccc(NC(=O)CSc2nc3ccccc3c(=O)n2CCCN2CCOCC2)cc1,-2.25% (inactive)
10,CC1CCCCC1NC(=O)Cn1cnc2c1c(=O)n(C)c(=O)n2C (centres undefined),-15.5% (inactive)
11,COc1cccc(/C=C/c2ccc3ccccc3n2)c1OC(C)=O,104% (active)
12,C[C@@H](CN1CCC[C@H]1CN1C(N)=NC[C@@H]1Cc1ccccc1)N1C[C@@H](Cc2ccccc2)N(CCCC2CCCC2)C1=N,1.15% (inactive)
13,COc1ccc(CNc2nc(NCc3ccc(OC)cc3)c3ncn(C4CCCC4)c3n2)cc1,62.8% (inactive)
14,CC(C)c1ccc(Cc2nnc(NCCCO)[nH]c2=O)cc1,13.6% (inactive)
15,CN(C(=O)COC(=O)Cc1ccccc1[N+](=O)[O-])C1CCS(=O)(=O)C1 (centres undefined),-16.1% (inactive)
16,C[C@H](CO)N1C[C@H](C)[C@H](CN(C)C(=O)Nc2ccc(C(F)(F)F)cc2)Oc2c(NC(=O)c3ccncc3)cccc2C1=O,6.77% (inactive)
17,COc1ccc(CNC(=O)COC(=O)c2sccc2C)cc1OC,0.384% (inactive)
18,CCn1c(=N)n(CC(=O)c2cccc(OC)c2)c2ccccc21,-13.1% (inactive)
19,COc1cccc(/C(C)=N/Nc2ncc(Cl)cc2Cl)c1,24.2% (inactive)
